About 83,000 compounds went through this panel and 20% of them were active in at least one assay; those are over-represented in the sample as a whole.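 The test compound was applied at a single concentration to cells in 96-well plates for 48 hours, and percent growth was recorded.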 A number with no mark means an inactive call. The source made the active and inactive calls.
What follows are molecules tested on UO-31 renal (assay: NCI-60 one-dose screen, 48 h (100 = growth as untreated, 0 = no growth, -100 = all killed)). Conditions: 10 µM unless noted.
Experimental: Growth inhibition of the UO-31 human tumor cell line is measured as a screen for anti-cancer activity. Cells are grown in 96 well plates and exposed to the test compound for 48 hours. Compounds are tested at a single concentration, which is 10^-5 M for most compounds. The reported endpoint is percent growth (GI% or GIPRCNT), where numbers from 0 - 100% represent growth inhibition, and numbers from -100% - 0 represent cell death. For example, a value of 40 represents 60% growth inhibition. A value of 0 means no net growth occurred over the course of the experiment. A value of -40 indicates 40% of cells at the beginning of the experiment died by the end of the experiment. A value of -100 means all cells are dead at the end of the experiment.
NCI-60 Human Tumor Cell Lines Screen was performed using the standard one-dose NCI protocol, which is described in more detail at https://dtp.cancer.gov/discovery_development/nci-60/default.htm.
Compounds with GIPRCNT values below 10 were considered active. Activity score was based on GIPRCNT using the following formula: […]
Score is 0 for GIPRCNT values of 100 or above, 50 for GIPRCNT values of 0, and 100 for GIPRCNT values of -100.
With `O=C(CCc1nnc2sc(OCc3ccccc3)nn12)c1nc2ccc([N+](=O)[O-])cc2[nH]1` the growth was 67.2%. With `O=c1c2ccccc2oc2ccc(OCCCCCN3CCCCCC3)cc12` the growth was 68.1%. `Cc1ccc(C2=N[C@H]3CCC[C@@H]3N(c3ccccc3)C(C(Cl)Cl)=N2)cc1` gave a growth of 81.9%. Molecule `N#Cc1c(-c2ccc(F)cc2)c(C#N)c2c(C#N)c(N)nn2c1N` has a growth of 75.4%. `Cc1nnc(/N=C2\NC(=O)/C(=C/c3ccsc3)S2)s1` was tested, and the growth was 81.2%. Molecule `COc1cc(/C=C/CO)cc(OC)c1O[C@@H]1O[C@H](CO)[C@@H](O)[C@H](O)[C@H]1O` has a growth of 97.1%. For `COc1ccc(C2N(c3cc(OC)c(OC)c(OC)c3)C(=O)C2(F)F)cc1F` (stereo not given), the growth was 53.5%. In the case of `CCOC(=O)NCCc1nc2c([nH]1)c(=O)n(C)c(=O)n2C`, the growth was 83.3%. Molecule `Cc1nc2sc(C(=O)Nc3cccc4ccccc34)c(N)c2cc1C(C)O` (stereo not given) has a growth of 48.6%. Work on `COc1ccc(/C=C/C(=O)Nc2ncnc3nc[nH]c23)cc1` yielded a growth of 87.8%. In the case of `COc1ccc(-c2[nH]c3ccccc3c2C=C(C#N)C#N)cc1`, the growth was 59.1%. `COc1cc(/C=C/C(=O)c2cccs2)ccc1OCc1ccc(Cl)nc1` was tested, and the growth was 57.2%. `C/C(=N/Nc1nc2ccccc2n1C)c1ccccn1` was tested, and the growth was -16.4% (active). In the case of `COc1ccccc1-c1ccc2nc(NC(=O)Nc3cc(C(F)(F)F)cc(C(F)(F)F)c3)sc2c1`, the growth was 13.1%. With `Nc1c(C(=O)Nc2ccccn2)sc2nc3c(cc12)CCCC3` the growth was 61.6%. `Cc1cccc(C)c1NCc1nnc(-c2ccco2)o1` was tested, and the growth was 65.1%. `COc1ccc(C(=S)c2cc(OC)c(OC)c(OC)c2)cc1OC(=O)CCl` was tested, and the growth was 45.5%. With `Oc1c(CCl)cc(Cl)cc1Cc1cc(Cl)cc(Cc2cc(Cl)cc(CCl)c2O)c1O` the growth was 32%. Molecule `C=C1C(=O)O[C@H]2[C@H]1CC/C(COC(=O)NCC(=O)Nc1ccc(OC)c(C(N)=O)c1O)=C\CC[C@@]1(C)O[C@@H]21` has a growth of 82.7%. `COc1cc2c(cc1OC)C(Sc1ccc(Cl)cc1)c1c(nc(N)c(C#N)c1N)O2` (stereo not given) was tested, and the growth was -36.3% (active). With `Cc1cccc(C)c1Nc1nnc(-c2ccc(F)cc2)o1` the growth was 88.8%. Molecule `O=C(CN1N=C(c2ccc(F)cc2)CCC1=O)Nc1nccs1` has a growth of 87.6%. `CN1CC=C(c2cc(NC(=O)Nc3ccc(Oc4ccnc(NC(=O)C5CC5)c4)c(F)c3)cc(C(F)(F)F)c2)CC1` was tested, and the growth was -1.84% (active). `C=C1C(=O)O[C@H]2[C@H]1CC/C(COC(=O)n1ccnc1)=C\CC[C@@]1(C)O[C@@H]21` was tested, and the growth was 73.3%. For `O=C1NC(SCc2ccc(F)cc2)=N/C1=C/c1cccc(OCc2ccc(Cl)cc2)c1`, the growth was -38.2% (active). For `CCOc1ccc(C2N(c3cc(OC)c(OC)c(OC)c3)C(=O)C2(F)F)cc1` (stereo not given), the growth was 51.9%. `COC(=O)/C=C1\SC(=Nc2cccc(Cl)c2)N(CCc2c[nH]c3ccccc23)C1=O` gave a growth of 58.5%. Molecule `COC(=O)/C=C/c1cc(OC(C)=O)c2c(c1)C(C(=O)OC)C(c1ccc(OC(C)=O)c(OC(C)=O)c1)O2` (stereo not given) has a growth of 35.2%. Molecule `O=C(/C(=C/c1ccc([N+](=O)[O-])cc1)SCc1ccc(F)cc1)c1ccc(Cl)cc1` has a growth of 44.8%. `NCCN1CCNCC1` was tested, and the growth was 90.7%. `CC1(c2ccccc2Cl)NC(=O)NC1=O` (stereo not given) showed a growth of 94%. For `Nc1cc(N)nc(SCC(=O)O)n1`, the growth was 94.4%. Molecule `COCCOC(=O)COc1ccc(OC)cc1` has a growth of 88.9%. For `CCO/C=N/S(=O)(=O)c1cc2c(cc1Cl)NC=NS2(=O)=O`, the growth was 89.1%. Molecule `Nc1cc(N)c(S(=O)(=O)O)cc1N=Nc1cc([N+](=O)[O-])ccc1O` has a growth of 89.4%. Molecule `c1ccc(-c2n(Cc3ccc4ccccc4n3)cc[n+]2Cc2ccc3ccccc3c2)cc1` has a growth of 54.6%. Work on `CCOC(=O)C1=C(C)n2nc(CC#N)c(C#N)c2NC1c1ccc(Cl)cc1` (stereo not given) yielded a growth of 73.3%. `CC1CCN(CCCCCOc2ccc3oc4ccccc4c(=O)c3c2)CC1` showed a growth of 63.1%. `O=C1CCC23OC(c4ccccc4N12)C(O)C(O)C3O` (stereo not given) was tested, and the growth was 86.9%. With `CCOc1ccccc1C(=O)/C=C/c1cc2ccccc2[nH]c1=O` the growth was -97.7% (active).

From PubChem BioAssay (NCI)
